Data on nine compounds can be found in PubChem BioAssay (NCI).

Common to all, as to experiment: NCI-60 one-dose screen, 48 h (100 = growth as untreated, 0 = no growth, -100 = all killed)
Holding throughout (details): 10 µM unless noted

The subject of experiment [1] is EKVX NSCLC.
In experiment [2] the test system is SN12C renal.
Experiment [3] relates to UO-31 renal.
The subject of experiment [4] is TK-10 renal.
The test system of experiment [5] is ACHN renal.
The subject of experiment [6] is A498 renal.
The subject of experiment [7] is CCRF-CEM leukemia.
In experiment [8] the test system is MOLT-4 leukemia.
Experiment [9] has as its system SR leukemia.
The test system of experiment [10] is RPMI-8226 leukemia.
Experiment [11] has as its system OVCAR-8 ovarian.
The subject of experiment [12] is OVCAR-5 ovarian.
In experiment [13] the test system is OVCAR-4 ovarian.
Experiment [14] concerns SK-OV-3 ovarian.
In experiment [15] the test system is IGROV1 ovarian.
Experiment [16] has as its system OVCAR-3 ovarian.
Experiment [17] deals with NCI/ADR-RES ovarian.
Experiment [18] has as its system HS 578T breast.
Experiment [19] deals with CAKI-1 renal.

The panel holds about 83,000 compounds, 20% with a hit somewhere; the sample as a whole holds those more often.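 For each line, cells grew in 96-well plates with the test compound present at a single concentration for 48 hours.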 Unmarked numbers belong to inactive results. The source made the active and inactive calls. How the source made its calls: active means growth percent below 10; inactive means the rest.

As to `O=C(/C=C/c1ccc(C(F)(F)F)cc1)c1ccc(Nc2nc(NCCO)nc(NCCO)n2)cc1`, the growth in [1] is 79.5%; in experiment [2], 65.7%; in experiment [3], 44.2%; in experiment [4], 54.8%; in experiment [5] it was 83.7%; in experiment [6] it was 82.1%. In addition, the growth in [7] was 7.48% (active); in experiment [8], 34.5%; in [9], -2.01% (active); in [10], 1.43% (active); in experiment [11] it was 21.7%; in [12], 64.3%. The growth in [13] was 62.3%; in [14], 70.7%; in experiment [15] it was 72.5%; in experiment [16], 25.8%; in experiment [17] it was 90.1%.
On to `COc1ccc(C(=O)/C=C/c2ccc(C)cc2)cc1OC`, for which the growth was 93% in experiment [1]; 75.7% in experiment [2]; -12% (active) in [3]; 114% in [4]; 86.2% in [5]; 80.7% in [6]. Moreover, the growth in [7] was 23.4%; in [8] it was 52.1%; in [10] it was 18.9%; in experiment [12] it was 90.1%; in experiment [13] it was 72.6%; in experiment [14] it was 97.7%. The growth in experiment [15] is -18.8% (active); in experiment [16] it was 4.42% (active); in experiment [18], 107%.
Consider `COc1ccc(CC(=O)Nc2nn3c(-c4cc(C(F)(F)F)cc(C(F)(F)F)c4)nnc3s2)cc1`, for which the growth in [1] is 67.4%; in experiment [2], 64.7%; in experiment [3] it was 74%; in experiment [5], 81.9%; in experiment [19], 46.2%; in experiment [6], 79.9%. Further, the growth is 49.9% in experiment [7]; 65.7% in experiment [8]; 39.7% in experiment [10]; 65% in experiment [11]; 96% in [12]; 66.3% in experiment [13]. In addition, the growth was 59.9% in [15], 53.5% in experiment [16], 75.6% in [18] and 69.1% in experiment [17].
Take `Cc1cc(C)c2c(N)c3cccc(C)c3nc2n1`: the growth in [1] is 3.6% (active); in experiment [2], 6.82% (active); in [3], -84.5% (active); in experiment [4], -1.3% (active); in experiment [5], 5.96% (active); in experiment [6], -57.2% (active). Also, the growth in [7] is 1.26% (active); in experiment [8], -10.5% (active); in experiment [10] it was -35% (active); in [12] it was -22.9% (active); in [13] it was 2.47% (active); in experiment [14], 2.68% (active). Further, the growth in experiment [15] was -38.1% (active); in experiment [16] it was -35.7% (active); in experiment [18], 73.2%; in experiment [17] it was -28.9% (active).
On to `Cc1n(Cc2ccc3ccccc3c2)cc[n+]1Cc1ccc2ccccc2c1`, for which the growth was 47% in experiment [1]; 2.52% (active) in [2]; 81.5% in experiment [3]; 23.5% in experiment [4]; 80.1% in experiment [5]; 31.2% in experiment [6]. Moreover, the growth in experiment [7] was 24.1%; in experiment [8] it was 11.3%; in experiment [9], -3.72% (active); in experiment [10] it was 2.6% (active); in experiment [11], 3.06% (active); in experiment [12], 20.6%. Further, the growth in experiment [13] was 9.29% (active); in experiment [14] it was 21%; in [15], -38.1% (active); in [16] it was -1.02% (active); in experiment [17] it was 92.7%.
For `Cc1sc2nc(NCc3ccccc3)[nH]c(=O)c2c1C`, the growth in experiment [1] was 70.3%; in experiment [2], 68.5%; in experiment [3] it was 74.6%; in [4], 67%; in experiment [5] it was 84%; in [6], 48.9%. Besides, the growth in experiment [7] was 58.9%; in experiment [8], 44%; in experiment [9], 14.4%; in [10], 49.6%; in experiment [11], 59.7%; in experiment [12] it was 70.5%. Further, the growth is 91.7% in [13]; 50.8% in experiment [14]; 67.9% in experiment [15]; 40.7% in experiment [16]; 31.2% in [17].
Take `CCCc1n(Cc2ccc3ccccc3c2)cc[n+]1Cc1ccc2ccccc2c1`: the growth in [1] is 21.1%; in experiment [2], -3.87% (active); in experiment [3], 34.8%; in [4], -8.58% (active); in experiment [5], 42.3%; in experiment [6], -3.35% (active). In addition, the growth in [7] is 11.8%; in experiment [8], -5.48% (active); in [9], -38.1% (active); in experiment [10] it was -22.2% (active); in experiment [11] it was -10.6% (active); in experiment [12], 9.11% (active). Besides, the growth is 6.89% (active) in experiment [14], -54.2% (active) in experiment [15], -55.6% (active) in experiment [16] and 89.2% in experiment [17].
For `O=c1[nH]c(N2CCC(Cc3ccccc3)CC2)nc2sc3c(c12)CCCC3`, the growth is 99.5% in experiment [1]; 103% in experiment [2]; 102% in experiment [3]; 99% in experiment [4]; 104% in [5]; 102% in [6]. Besides, the growth was 91.6% in experiment [7]; 100% in experiment [8]; 109% in experiment [9]; 107% in experiment [10]; 96.3% in experiment [11]; 107% in experiment [12]. In addition, the growth in [13] is 110%; in experiment [14], 101%; in [15], 106%; in [16], 106%; in experiment [17], 96.6%.
Take `COc1cc(/C=C2\CN(S(=O)(=O)c3ccc(C)cc3)C/C(=C\c3cc(CN4CCOCC4)c(O)c(OC)c3)C2=O)cc(CN2CCOCC2)c1O`: the growth in [1] is 11.6%; in experiment [2], -19.3% (active); in experiment [3] it was -89.3% (active); in experiment [5], -82.4% (active); in experiment [19], 9.3% (active); in experiment [6], 36.5%. The growth was 8.78% (active) in experiment [7]; 4.35% (active) in [8]; 4.35% (active) in experiment [9]; -24.8% (active) in experiment [10]; 2.94% (active) in [11]; -26% (active) in experiment [12]. Moreover, the growth in [13] is 24.8%; in [14], 42.6%; in experiment [15], -17% (active); in [16], -17.3% (active); in experiment [18], 27.3%; in experiment [17] it was 5.42% (active).
